HT1080-NT tox: qHTS for induction of synthetic lethality in tumor cells producing 2HG: qHTS for the HT-1080-NT fibrosarcoma cell line. HT-1080-NT fibrosarcoma viability, CellTiter-Glo ATP luminescence, 48 h. Potency, µM (top dose mostly 46.1 µM), inactives show at the highest dose activity, negative = less viability, usual class: cytotoxic. hit rate 1.6% among 360,000. AID 686970, 2013;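 further: NT is the 2HG producing partner of a matched IDH1 knockdown line; 0% = DMSO-treated cells and -100% = media-only wells without cells; nearly all actives have a fitted effect of over 55% in size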
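Viability of the 2HG-overproducing fibrosarcoma line after 48 hours of compound exposure at 37 degrees C was determined by luminescence with CellTiter-Glo, and concentration-effect curves were then fitted and categorized.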
KB-3-1 cytotox: qHTS assay for MDR1-selective chemotherapeutics: Primary screen using the parental adenocarcinoma cell KB-3-1 | hit rate 1.4% among 400,000 | KB-3-1 viability, CellTiter-Glo ATP luminescence, 72 h | Potency, µM (top dose mostly 46.1 µM), most hits filed as cytotoxic; further: on the % scale 0 is the no-effect control and ±100 the full control effect; nearly all actives have a fitted effect of over 60% in size
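72 h, 37 °C compound treatment of KB-3-1 parental cells; CellTiter-Glo added, 10 min, luminescence read. Data corrected against DMSO-only plates and normalized before curve fitting.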
MCF10A rereplic: A quantitative high throughput screen for small molecules that induce DNA re-replication in MCF 10a normal breast cells; MCF 10A DNA re-replication, Hoechst nuclear intensity, 48 h; AID 624296, 2012; Potency, µM (series often up to 46.1 µM), for inactives: top-dose activity, positive = re-replication, hits mostly activators; hit rate 2.9% among 350,000; further: % of control where 0% means no effect; nearly all actives have a fitted effect of over 50% in size
KB-V1 cytotox: qHTS assay for MDR1-selective chemotherapeutics: Primary screen using the drug-selected MDR subline cells KB-V1; hit rate 3.4% among 400,000; Potency, µM (top dose mostly 46.1 µM), usual class: cytotoxic; AID 1347076, 2019; KB-V1 MDR cells viability, CellTiter-Glo, 72 h; further: on the % scale 0 is the no-effect control and ±100 the full control effect; nearly all actives have a fitted effect of over 60% in size
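Drug-selected KB-V1 cells, grown in DMEM lacking phenol red with 10% FBS, receive compound titrations; after three days at 37 degrees C, surviving cell ATP is quantified by CellTiter-Glo luminescence and responses normalized and curve-fitted.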
SW480 rereplic: A quantitative high throughput screen for small molecules that induce DNA re-replication in SW480 colon adenocarcinoma cells. AID 624297, 2012. hit rate 1.8% among 340,000. Potency, µM (doses to about 46.1 µM), for the others: at the highest dose re-replication activation, actives largely listed as activators. SW480 DNA re-replication, Hoechst DNA content imaging, 48 h; further: % of control where 0% means no effect; nearly all actives have a fitted effect of over 55% in size
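Quantitative HTS format with DMSO vehicle controls; 48 hr drug incubation at 37 C, then 40 min Hoechst staining and scanning imager measurement at 405 nm excitation.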
HT1080 IDH1KD tx: qHTS for induction of synthetic lethality in tumor cells producing 2HG: qHTS for the HT-1080-IDH1KD cell line | Potency, µM (series often up to 46.1 µM), without a hit: at the top dose activity, negative = toxicity, usual class: cytotoxic | AID 686971, 2013 | hit rate 2% among 360,000 | HT-1080 IDH1 knockdown viability, ATP luminescence, 48 h;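 further: 0% = DMSO wells and -100% = cell-free medium wells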
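Using the IDH1-knockdown HT-1080 line run in the same batch and compound series as the NT line, viability after 48 h at 37 °C was determined by CellTiter-Glo luminescence and expressed as % activity.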
Starred values were filed as active, the others as inactive; i = inactive; ? = inconclusive; nt = no result given; ! = not active in a repeat; [ ] = dose if it differs, or a comment. This is a sample that favours compounds with a hit; in the whole collection about 7.9% have one here. The call rests on the fitted dose curve; in most records, active means well fitted curve in the direction sought with a large enough effect; inconclusive means small, poorly fitted or top-dose-only effect, or another doubt; inactive means no such curve, though single readings can be large; an effect the other way counts as inactive or inconclusive. Potency means the concentration at half of the fitted maximal effect.

SMILES	HT1080-NT tox	KB-3-1 cytotox	MCF10A rereplic	KB-V1 cytotox	SW480 rereplic	HT1080 IDH1KD tx
COc1ccc(C(=O)c2cn(Cc3ccc(F)cc3)c3ccc(C)cc3c2=O)cc1	nt	i	nt	i	nt	nt
COc1cc(-c2ccc(NC(=O)CN3CCC(C)CC3)c(OC)c2)ccc1NC(=O)CN1CCC(C)CC1	-28.1%	?	?	16.4µM*	-1.9%	-30.0%
COc1cc(-c2noc(C)c2C#Cc2nccn2C)cc(OC)c1OC	?	9.2µM*!	16.4µM*	4.61µM*!	?	?
CCCC(=O)N(CCc1ccc(OC)cc1)Cc1nc2ccccc2c(=O)[nH]1	?	i	5.4%	14.6µM*	-1.6%	?
O=C(O)Cc1sc(Nc2ccccc2)nc1-c1cccs1	-0.7%	i	23.1µM*	i	?	2.9%
CCCCN(Cc1cc2ccccc2[nH]c1=O)S(C)(=O)=O	3.8%	i	-0.9%	?	10.3µM*	7.2%
CCOC(=O)c1cccc(NC(=O)c2ccc3c(c2)OCO3)c1	0.7%	?	8.7%	?	-4.2%[9.22 µM]	-11.9%
O=C(Nc1nncs1)C1CC(=O)N(CCc2ccc(F)cc2)C1 (stereo unspecified)	17.4%	i	-24.8%	i	-17.4%	10.5%
Nc1nc(=S)[nH]c2n[nH]nc12	nt	i	nt	i	nt	nt
CC(C)(CC1(C)NC(=O)NC1=O)OCc1ccccc1 (stereo unspecified)	6.3%	i	-3.0%	i	-8.1%	-0.2%
CN(C)c1ccc(C(CNC(=O)Cc2cccc3ccccc23)N(C)C)cc1 (stereo unspecified)	-11.8%	i	1.2%	i	-4.1%	-8.2%
Cc1c(C(=O)NC(Cc2ccccc2)c2nc3ccccc3[nH]2)cccc1[N+](=O)[O-] (stereo unspecified)	-14.4%	i	19.6%	?	?	-12.0%
O=C(COC(=O)/C=C/c1ccccc1Cl)NC1CCCC1	9.7%	i	-18.3%	i	-12.0%	7.3%
C=CCOc1c(Cl)cc(CNCCCN2CCOCC2)cc1OC	?	i	?	i	?	-5.5%
COCCNC(=O)[C@@H]1CCCN1C(=O)C1CCN(S(=O)(=O)c2ccc(C)cc2)CC1	11.3%	i	-0.5%	i	-3.2%	-2.2%
Cc1ccc(S(=O)(=O)N2CCC(C(N)=O)CC2)cc1[N+](=O)[O-]	17.0%	i	-4.7%	i	1.2%	26.3%
COc1ccc(Cl)cc1NC(=O)c1c(NCc2ccc(C)o2)sc2c1CCCCC2	nt	i	nt	i	nt	nt
O=C(CN1CCC(c2nc3ccccc3s2)CC1)NCc1cccs1	10µM*	i	5.2%	i	16.7%	?
O=C(NCc1ccncc1)c1ccc(Oc2ccccc2)cc1	-21.1%	?	1.7%	?	2.3%	-26.8%
O=C1c2c(-c3ccc(Br)cc3)noc2CCN1Cc1cn(C2CCCC2)nn1	-21.0%	?	nt	20.6µM*	nt	?
COC(=O)C1CCN(c2ccc([N+](=O)[O-])cc2[N+](=O)[O-])CC1	-0.9%	i	-6.7%	16.4µM*	-89.3%	5.5%
Oc1ccccc1C1=Nc2ccccc2N=C(c2cccs2)C1	-22.2%	i	?	23.1µM*	22.7%	?
COc1ccccc1C(=O)n1nc(-c2ccccc2)nc1NCc1ccc(Cl)cc1	nt	?	nt	14.6µM*	nt	nt
CC(CCc1ccccc1)NC(=O)COC(=O)c1ccc(S(C)(=O)=O)c([N+](=O)[O-])c1 (stereo unspecified)	16.4µM*	i	?	i	?	7.31µM*
CN(C)Cc1c(C(=O)N/N=C/c2ccccc2OCc2c(F)cccc2Cl)nnn1-c1nonc1N	11.6µM*	?	?	?	?	8.2µM*
SMILES	HT1080-NT tox	KB-3-1 cytotox	MCF10A rereplic	KB-V1 cytotox	SW480 rereplic	HT1080 IDH1KD tx
O=S(=O)(/N=C(/c1ccccc1)N1CCOCC1)c1ccc(F)cc1F	-1.6%	i	-0.3%	?	-14.1%	0.7%
Clc1ccc(CSc2nncn2-c2ccc3c(c2)OCCO3)cc1	16.4µM*	13µM*	9.2µM*	?	20.6µM*	5.17µM*
CCCc1c(C(=O)N/N=C(\C)c2ccc(O)cc2)nnn1-c1nonc1N	5.1%	i	?	?	-3.6%	1.9%
Cc1sc2ncnc(SCC(=O)N3CCC(c4noc5ccc(F)cc45)CC3)c2c1C	0.2%	i	-2.3%	10.3µM*	-11.6%	-0.4%
O=C(Nc1nc2ccccc2n1Cc1ccccc1)c1ccc(COc2ccccc2[N+](=O)[O-])o1	-1.8%	i	?	?	?	6.2%
COC(=O)[C@]12CCCCC=C1N(CCC1=CCCCC1)C(=O)[C@H](CC(=O)NCc1cccc(C(F)(F)F)c1)C2	?	i	nt	?	nt	?
COCCCNC(=O)c1cc2cc3cc(OC)ccc3nc2o1	-1.3%	i	-0.9%	i	-5.5%	6.8%
O=C(CCCc1ccccc1)N1CCN(c2ccc([N+](=O)[O-])cc2)CC1	-14.4%	i	3.4%	16.4µM*	-11.8%	1.6%[9.24 µM]
O=C(C1CCN(Cc2ccc(F)cc2)CC1)N(CCc1ccccc1)Cc1ccccc1	-29.5%	16.4µM*	?	i	-75.2%	-28.3%
COc1ccc(-c2cc3nc(C)cc(N4CCN(C(=O)c5ccoc5)CC4)n3n2)cc1	7.2%	i	nt	?	nt	0.4%
CC1(c2nc3ccccc3[nH]2)CCC2=Nc3ccccc3CN21 (stereo unspecified)	-3.8%	i	nt	i	nt	-9.2%
Cc1ccccc1OCC(=O)NNC(=S)NC(=O)c1ccco1	?	?	14.1µM*	i	?	8.91µM*
COc1ccc(/C=N/Nc2cc(C)nc3c(C)cccc23)cc1	?	?	18.4µM*	i	25.9µM*	?
Cc1ccc(NC(=O)CSc2nnc(Cc3csc(C)n3)o2)cc1	-6.8%	i	-0.9%	i	7.4%	0.6%
COc1ccc(NC(=S)N/C(=N/CS(=O)(=O)c2ccccc2)c2ccccc2)cc1	0.8%	i	16.4µM*	i	?	-5.4%
CCOCCOC(=O)C1=C(C)NC2=C(C(=O)CC(c3cccs3)C2)C1c1ccsc1 (stereo unspecified)	?	i	-0.5%	20.6µM*	1.8%	-28.1%
CCn1nnc2cc(C(=O)Nc3ccc(OC)cc3)ccc21	nt	i	nt	i	nt	nt
Cc1cc(C)c(S(C)(=O)=O)c(=O)[nH]1	20.0%	i	4.5%	i	-8.5%	17.2%
COc1ccc(NC(=O)Nc2ccccc2C(N)=O)cc1OC	4.0%	i	3.6%	i	0.4%	-14.5%
